# Measurements reported in PubChem BioAssay.
# Calls of active or inactive are those of the source.
# Tests used:
# [1] = test system: Plasmodium falciparum Sir2 (PF13_0152, Sir2A); test: Plasmodium falciparum Sir2A binding compounds – biochemical, small-molecule microarray, 635 nm fluorescence, primary screen (AID 1098); conditions: fluorescence 635 nm, higher = more signal;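 note: score merges spot fluorescence intensity with its signal-to-noise ratio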
# [2] = probe aDKK1 binding to arrayed compounds – biochemical, biotinylated probe, 635/667 nm fluorescence, primary screen (AID 1099); conditions: small-molecule microarray, higher = more signal;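 note: score merges 667nm spot fluorescence with signal to noise across triplicate slides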
# [3] = probe aCHRDL2 binding to arrayed compounds – biochemical, biotinylated probe, 635/667 nm fluorescence, primary screen (AID 1100); conditions: small-molecule microarray, higher = more signal
# [4] = change in splice reporter luminescence, either direction, cell-based, HEK293, spliceosome inhibition project, primary screen (AID 1101); conditions: HEK293 splicing luciferase reporter, 24 h, higher = more signal, called active from +8 up or from −8 down;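 note: HEK293 cells carrying a splicing-competent luciferase reporter gene; test concentration not given here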
# [5] = target: Fibroblast growth factor 10 (Homo sapiens) (UniProt O15520); test: compounds binding fibroblast growth factor 10 – biochemical, small-molecule microarray, 635 nm fluorescence, primary screen (AID 1102); conditions: FGF10 binding, fluorescence 635 nm, higher = more signal
# [6] = test system: glycogen synthase kinase-3 (GSK3A per assay name; protocol says GSK3B); test: compounds binding glycogen synthase kinase-3 – biochemical, small-molecule microarray, 635 nm fluorescence, GSK3A, primary screen (AID 1103); conditions: fluorescence 635 nm, higher = more signal; note: the record names both GSK3A and GSK3B
# [7] = target: Epidermal growth factor receptor (Homo sapiens) (UniProt P00533); test: compounds binding epidermal growth factor receptor – biochemical, small-molecule microarray, 635 nm fluorescence, primary screen (AID 1104); conditions: EGFR binding, higher = more signal;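 note: score merges 667 nm emission intensity with spot signal to noise over triplicate slides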
# [8] = target: Follistatin-related protein 3 (Homo sapiens) (UniProt O95633); test: compounds binding follistatin-related protein 3 – biochemical, small-molecule microarray, 635 nm fluorescence, primary screen (AID 1105); conditions: FSTL3 binding, higher = more signal;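 note: score merges emission near 667 nm and signal to noise per printed spot across three slides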
# [9] = target: Dickkopf-related protein 1 (Homo sapiens) (UniProt O94907); test: small molecules binding DKK1 protein – biochemical, small-molecule microarray, 635 nm fluorescence scan, primary screen (AID 1106); conditions: higher = more signal;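 note: score merges emission near 667 nm with signal to noise over three replicate slides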
# [10] = test system: Inhibin beta A chain (activin A); test: small molecules binding activin A – biochemical, small-molecule microarray, 635 nm fluorescence scan, primary screen (AID 1107); conditions: INHBA, higher = more signal;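 note: mouse activin A protein probed at 4.33 µg/mL on printed slides; score merges bound-protein fluorescence near 667 nm with spot signal-to-noise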
# [11] = test system: Human papillomavirus type 1a protein E7 (residues 44-93); test: small molecules binding HPV E7 44-93 – biochemical, small-molecule microarray, residues 44-93, 635 nm fluorescence, primary screen (AID 1108); conditions: fluorescence 635 nm, higher = more signal;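 note: E7 fragment applied at 1 µg/mL in TBST for 1 h at 4 C; score combines spot fluorescence with its signal to noise ratio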
# [12] = hepatitis C replication reporter changes, two-sided – Huh7 cells, luciferase reporter, HCV replication inhibitor project, primary screen (AID 1109); conditions: Huh7 HCV replicon luciferase reporter, 48 h; higher = more signal;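 note: huh7 hepatoma cells harbouring a luciferase neomycin HCV replicon reporter; luciferase luminescence as measure of HCV replicon replication; test concentration not given here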
# [13] = target: Left-right determination factor 2 (Homo sapiens) (UniProt O00292); test: small molecules binding LEFTY2 protein – biochemical, small-molecule microarray, 635 nm fluorescence scan, primary screen (AID 1110); conditions: higher = more signal
# [14] = target: Calmodulin-1 (Homo sapiens) (UniProt P0DP23); test: small molecules binding calmodulin-1 with EGTA – biochemical, small-molecule microarray, Cy5-labelled CALM1, profiling panel (AID 1111); conditions: Cy5-CALM1 binding fluorescence, higher = more signal;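 note: labelled calmodulin applied in Tris saline Tween buffer holding calcium plus EGTA and DTT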
# [15] = target: Calmodulin-1 (Homo sapiens) (UniProt P0DP23); test: small molecules binding Ca-loaded calmodulin-1 – biochemical, small-molecule microarray, Cy5-labelled CALM1, plus calcium, artefact control for SMM control-protein annotation, profiling panel (AID 1112); conditions: Cy5-CALM1 binding fluorescence, higher = more signal;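 note: score merges spot fluorescence with signal to noise from triplicate slides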
# [16] = probe aWnt5a binding to arrayed compounds – biochemical, biotinylated probe, 635/667 nm fluorescence, primary screen (AID 1113); conditions: small-molecule microarray, higher = more signal;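 note: score merges 667 nm fluorescence intensity with signal-to-noise per printed feature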
# [17] = probe aShh binding to arrayed compounds – biochemical, biotinylated probe, 635/667 nm fluorescence, primary screen (AID 1114); conditions: small-molecule microarray, higher = more signal;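 note: probe is biotin-labelled aShh protein from a stem cell growth factor screen; measures binding of labelled protein to compounds printed on the slide; score merges feature fluorescence at 667 nm with signal-to-noise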
# [18] = probe aNog binding to arrayed compounds – biochemical, biotinylated probe, 635/667 nm fluorescence, primary screen (AID 1115); conditions: small-molecule microarray, higher = more signal;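 note: probe is biotinylated aNog protein used at 0.15 µg/mL for 1 h at 4 C; z-score combines 667 nm fluorescence of each spot with its signal to noise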
# [19] = target: Torsin-1A-interacting protein 1 (Homo sapiens) (UniProt Q5JTV8); test: compound microarray binding of lysate hLAP1 – cell lysate, small-molecule microarray, COS7 lysate, 635/667 nm fluorescence, primary screen (AID 1116); conditions: 635 nm fluorescence, higher = more signal
# [20] = target: Alpha-bungarotoxin (Bungarus multicinctus) (UniProt P60615); test: compounds binding labelled alpha-BTX control protein – biochemical, small-molecule microarray, Alexa647 label, 635/667 nm fluorescence, artefact control for SMM control protein annotation, profiling panel (AID 1117); conditions: alpha-BTX-A647 binding fluorescence, higher = more signal
# Sequence of Alpha-bungarotoxin (Bungarus multicinctus) (P60615 whole entry, looked up): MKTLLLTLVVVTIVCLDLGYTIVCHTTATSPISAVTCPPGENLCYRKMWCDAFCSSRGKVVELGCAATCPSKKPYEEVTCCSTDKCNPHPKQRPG
# Sequence of Follistatin-related protein 3 (Homo sapiens) (O95633 whole entry, looked up): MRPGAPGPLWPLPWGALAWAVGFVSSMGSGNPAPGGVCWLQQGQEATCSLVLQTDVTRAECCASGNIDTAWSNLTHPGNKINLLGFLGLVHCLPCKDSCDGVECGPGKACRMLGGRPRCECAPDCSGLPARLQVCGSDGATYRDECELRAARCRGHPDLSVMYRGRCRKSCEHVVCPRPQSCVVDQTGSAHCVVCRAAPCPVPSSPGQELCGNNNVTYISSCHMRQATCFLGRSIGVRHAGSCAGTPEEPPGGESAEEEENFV
# Sequence of Torsin-1A-interacting protein 1 (Homo sapiens) (Q5JTV8 whole entry, looked up): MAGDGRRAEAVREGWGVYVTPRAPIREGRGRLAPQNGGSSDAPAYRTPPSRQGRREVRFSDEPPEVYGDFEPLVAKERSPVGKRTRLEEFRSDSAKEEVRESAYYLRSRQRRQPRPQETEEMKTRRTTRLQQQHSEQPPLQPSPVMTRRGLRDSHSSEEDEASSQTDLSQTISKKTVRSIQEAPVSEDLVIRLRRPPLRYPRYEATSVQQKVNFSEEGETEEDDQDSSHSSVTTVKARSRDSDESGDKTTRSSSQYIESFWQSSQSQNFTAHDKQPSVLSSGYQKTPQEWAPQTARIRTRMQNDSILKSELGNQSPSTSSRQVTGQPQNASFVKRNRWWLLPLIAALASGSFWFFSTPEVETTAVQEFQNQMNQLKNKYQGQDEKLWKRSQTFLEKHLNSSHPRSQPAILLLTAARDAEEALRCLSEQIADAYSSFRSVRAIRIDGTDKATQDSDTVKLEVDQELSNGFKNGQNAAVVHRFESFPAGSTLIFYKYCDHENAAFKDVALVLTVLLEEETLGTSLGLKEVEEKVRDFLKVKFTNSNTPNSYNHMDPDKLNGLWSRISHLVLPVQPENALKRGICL
# Sequence of Epidermal growth factor receptor (Homo sapiens) (P00533 whole entry, looked up): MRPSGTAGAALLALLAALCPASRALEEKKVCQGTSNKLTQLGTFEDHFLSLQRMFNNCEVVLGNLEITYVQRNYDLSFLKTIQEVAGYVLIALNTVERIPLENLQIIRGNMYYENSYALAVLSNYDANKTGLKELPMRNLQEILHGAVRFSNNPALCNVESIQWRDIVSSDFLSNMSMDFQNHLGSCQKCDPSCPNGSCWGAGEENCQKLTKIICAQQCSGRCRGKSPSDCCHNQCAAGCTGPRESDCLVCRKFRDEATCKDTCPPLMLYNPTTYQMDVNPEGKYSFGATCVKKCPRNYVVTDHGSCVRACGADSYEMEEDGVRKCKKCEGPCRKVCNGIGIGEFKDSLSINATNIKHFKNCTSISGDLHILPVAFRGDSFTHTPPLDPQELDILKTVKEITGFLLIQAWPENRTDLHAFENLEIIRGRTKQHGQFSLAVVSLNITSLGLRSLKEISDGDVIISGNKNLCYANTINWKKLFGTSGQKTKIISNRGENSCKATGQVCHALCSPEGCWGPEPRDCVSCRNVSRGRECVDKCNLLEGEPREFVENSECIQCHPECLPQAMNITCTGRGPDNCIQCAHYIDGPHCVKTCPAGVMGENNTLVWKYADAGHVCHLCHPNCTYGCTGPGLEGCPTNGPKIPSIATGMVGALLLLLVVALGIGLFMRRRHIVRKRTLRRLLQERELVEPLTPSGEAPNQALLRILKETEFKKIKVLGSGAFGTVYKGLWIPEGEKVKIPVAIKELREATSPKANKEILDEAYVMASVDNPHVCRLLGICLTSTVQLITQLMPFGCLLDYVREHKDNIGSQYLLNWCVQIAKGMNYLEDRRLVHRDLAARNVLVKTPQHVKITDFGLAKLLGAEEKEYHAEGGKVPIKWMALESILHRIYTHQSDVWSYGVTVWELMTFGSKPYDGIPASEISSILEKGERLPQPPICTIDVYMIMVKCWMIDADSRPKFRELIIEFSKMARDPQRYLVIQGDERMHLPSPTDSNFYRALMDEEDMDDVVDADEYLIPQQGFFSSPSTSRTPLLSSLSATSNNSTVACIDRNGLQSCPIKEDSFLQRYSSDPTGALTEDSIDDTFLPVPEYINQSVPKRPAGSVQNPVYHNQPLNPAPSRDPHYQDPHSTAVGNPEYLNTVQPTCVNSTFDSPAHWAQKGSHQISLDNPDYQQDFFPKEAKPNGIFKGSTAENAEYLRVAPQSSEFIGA
# Sequence of Left-right determination factor 2 (Homo sapiens) (O00292 whole entry, looked up): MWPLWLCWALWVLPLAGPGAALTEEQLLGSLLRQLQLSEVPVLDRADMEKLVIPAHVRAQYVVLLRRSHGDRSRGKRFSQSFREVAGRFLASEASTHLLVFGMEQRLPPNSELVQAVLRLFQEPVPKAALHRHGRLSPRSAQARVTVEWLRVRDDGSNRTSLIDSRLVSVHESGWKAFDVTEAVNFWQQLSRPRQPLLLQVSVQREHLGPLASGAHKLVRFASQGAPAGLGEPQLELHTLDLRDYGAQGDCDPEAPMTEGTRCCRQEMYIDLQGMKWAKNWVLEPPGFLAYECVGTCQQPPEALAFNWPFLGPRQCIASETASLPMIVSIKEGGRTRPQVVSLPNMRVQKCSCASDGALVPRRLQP
# Sequence of Dickkopf-related protein 1 (Homo sapiens) (O94907 whole entry, looked up): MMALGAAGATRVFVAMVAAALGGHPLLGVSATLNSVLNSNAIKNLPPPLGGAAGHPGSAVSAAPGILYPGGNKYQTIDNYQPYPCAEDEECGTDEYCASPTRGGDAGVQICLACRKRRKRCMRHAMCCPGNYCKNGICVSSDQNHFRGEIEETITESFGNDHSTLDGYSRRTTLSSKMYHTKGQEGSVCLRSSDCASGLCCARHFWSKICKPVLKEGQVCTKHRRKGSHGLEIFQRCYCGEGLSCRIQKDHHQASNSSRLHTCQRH
# Sequence of Fibroblast growth factor 10 (Homo sapiens) (O15520 whole entry, looked up): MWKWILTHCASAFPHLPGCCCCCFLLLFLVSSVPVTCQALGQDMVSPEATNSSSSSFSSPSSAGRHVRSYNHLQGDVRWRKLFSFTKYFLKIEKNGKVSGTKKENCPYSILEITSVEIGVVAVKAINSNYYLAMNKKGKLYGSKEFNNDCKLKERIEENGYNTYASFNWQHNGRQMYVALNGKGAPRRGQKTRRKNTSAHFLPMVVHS
Structure (SMILES),composite z-score [1],composite z-score [2],composite z-score [3],z-score [4],composite z-score [5],composite z-score [6],composite z-score [7],composite z-score [8],composite z-score [9],composite z-score [10],composite z-score [11],z-score [12],composite z-score [13],composite z-score [14],composite z-score [15],composite z-score [16],composite z-score [17],composite z-score [18],composite z-score [19],composite z-score [20]
O=C(CS)NCCCCCCNC(=O)[C@H]1C[C@H]2C(=O)N3CCC[C@H]3C(=O)N2[C@H]1c1cccc(OCCO)c1,1.86,-0.037,-0.109,0.5 (inactive),1.08,1.34,0.543,0.575,0.904,0.683,1.36,-0.36,0.36,0.803,0.0685,-0.0236,0.251,-0.353,0.557,0.383
COCCOC(=O)N1C(=O)[C@@]2(c3cc(C#CCC(C(=O)OC)C(=O)OC)ccc31)[C@H](c1ccccc1OCCO)N1[C@H](c3ccccc3)[C@H](c3ccccc3)OC(=O)[C@H]1[C@@H]2C(=O)N1CCc2cc(OC)c(OC)cc2C1,1.24,0.176,-0.131,-0.988 (inactive),1.16,1.33,0.99,1.3,1.42,0.645,1.2,-1.79,0.958,1.54,0.0013,-0.363,-0.148,-0.289,0.496,0.942
C=CC[C@@]1(C(=O)O)N=C(c2ccc(OCCCO)cc2)O[C@@H]1c1ccccc1N=[N+]=[N-],1.48,1.08,1.2,0.0828 (inactive),0.291,0.658,-0.107,0.316,-0.227,1.46,0.411,1.03,0.294,1.39,0.341,-0.0236,-0.181,1.24,1.02,1.77
[N-]=[N+]=NCc1ccccc1[C@@H]1OC(c2ccc(OCCCO)cc2)=N[C@]1(Cc1ccccc1N=[N+]=[N-])C(=O)NCc1ccccc1,0.919,0.0108,0.316,-0.856 (inactive),0.691,1.25,0.351,0.667,0.0688,1.28,1.33,-1.64,0.374,1.34,0.12,-0.138,-0.221,-0.447,1.4,0.158
O=C1C2C=CC(C(O)c3cccs3)N(Nc3ccccc3F)C2C(=O)N1c1ccccc1 (stereo not given),0.87,0.266,0.541,-0.743 (inactive),0.092,0.308,0.0444,0.224,-0.0382,0.804,0.749,0.124,-0.0883,0.0073,-0.65,0.0633,0.0723,-0.126,0.543,0.825
COC(=O)c1ccc(C(O)C2C=CC3C(=O)N(c4ccccc4)C(=O)C3N2Nc2ccc(C#N)cc2)o1 (stereo not given),0.969,0.51,0.669,1.28 (inactive),0.989,0.137,0.219,0.311,-0.0752,0.961,1.18,-0.133,0.196,-0.118,-0.637,0.0136,0.582,0.363,0.681,-0.187
O=C1N(CCS(=O)(=O)c2ccccc2)Cc2ccccc2C[C@]12N=C(c1ccc(OCCCO)cc1)O[C@@H]2c1ccccc1,1.24,0.467,0.655,-1.46 (inactive),1.4,1.3,0.477,1.18,0.784,1.4,-0.183,-2.19,0.947,2.54,0.422,0.122,0.21,1.21,1.88,1.59
C=CCC(OC(C)=O)[C@@H]1[C@@H](N(Cc2ccc(-c3ccccc3)cc2)C(=O)Cc2ccc(OC)cc2)c2cc(OCCCO)ccc2N1C(=O)c1ccc2ccccc2n1 (stereo not given in full),-0.245,-0.106,0.027,-1.33 (inactive),-0.19,-0.494,0.24,-0.0321,0.37,1.48,-0.844,-0.36,-0.259,0.143,1.01,0.0259,-0.0553,-0.0544,0.589,0.819
Cc1ccc(S[C@]2(C(=O)NCC(C)C)CC(=O)N(Cc3ccccc3)[C@@H]2c2ccc(CO)cc2I)cc1,1.52,0.0143,0.388,-0.531 (inactive),0.417,0.441,0.287,0.75,0.149,0.975,1.29,-2.6,0.118,0.425,0.473,-0.063,-0.196,-0.67,0.0825,0.545
N#Cc1ccc(NN2C(C(O)c3ccc([N+](=O)[O-])cc3)C=CC3C(=O)N(c4ccccc4)C(=O)C32)cc1 (stereo not given),1.29,0.829,1.08,2.23 (inactive),0.626,0.751,0.0159,0.422,-0.392,0.787,0.61,0.69,0.0872,0.971,0.235,0.119,0.935,1.18,0.818,0.752
O=C(CS)NCCCCCCNC(=O)[C@H]1C[C@H]2C(=O)NCC(=O)N2[C@H]1c1ccc(O)cc1,0.576,-0.213,0.694,-0.295 (inactive),-0.175,-0.607,-0.606,-0.46,0.22,-0.58,-0.175,-0.344,-0.571,-0.156,0.802,-0.171,-0.286,-0.379,-0.633,0.136
